Targets with a hit are over-represented here; the source holds about 7,900 in all. About 0.6% of all pairs of compound and target were hits. Unmarked numbers belong to inactive results.
Key:
Experiment in all cases: log2 fold change, soluble protein after heating vs DMSO (PISA); higher = thermal stabilisation; K562 cells, 10 uM, 30 min; active = over 0.2 and 3.5 SD of the protein, either way, in both replicates (recomputed)
[1] = compound: CC1=C(C=C(C=C1)NC(=O)C2=CC(=CC=C2)C(C)(C)C#N)NC3=CC4=C(C=C3)N=CN(C4=O)C
Outline: (§1)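 K562 cells at 2×10^6 cells/mL were given 10 μM compound for 30 min. Aliquots then went through 3 min of heating across 48°C-58°C, were pooled, and were extracted in PBS with 0.5% NP-40 at 4°C, and the supernatant after 21,000xg for 90 min was quantified by TMTpro 16plex LC-MS/MS with channel sums equalised. Thermal stability relative to control samples, from duplicates, is given as log2 fold change.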

[2] = compound: CC1=C(C=C(C=C1)NC(=O)C2=CC(=CC=C2)N(C)C)NC(=O)C3=CC=C(C=C3)O
Outline: as §1

[3] = compound: CC1=CC=C(C=C1)SC2=C3C=C(SC3=CN=C2)C(=O)N
Outline: as §1

[4] = compound: CC1=NC(=CC=C1)C2=C(N=C(N2)C(C)(C)C)C3=CC4=NC=CN=C4C=C3
Outline: as §1

[5] = compound: CCCCN(Cc1ccc(C(=O)NO)cc1)C(=O)Nc1ccccc1 [Nexturastat A]
Outline: as §1

[6] = compound: CCCS(=O)(=O)Nc1ccc(F)c(C(=O)c2c[nH]c3ncc(-c4ccc(Cl)cc4)cc23)c1F [vemurafenib]
Outline: as §1

[7] = compound: CCCS(=O)(=O)Nc1ccc(F)c(C(=O)c2c[nH]c3ncc(Cl)cc23)c1F
Outline: as §1

[8] = compound: CCCc1cc(C)[nH]c(=O)c1CNC(=O)c1cc(-c2ccnc(N3CCN(C)CC3)c2)cc2c1cnn2C(C)C
Outline: as §1

[9] = compound: CCN(CC)Cc1ccc2cc(COC(=O)Nc3ccc(C(=O)NO)cc3)ccc2c1 [givinostat]
Outline: as §1

[10] = compound: CCN(CCCOc1ccc2c(Nc3cc(CC(=O)Nc4cccc(F)c4)[nH]n3)ncnc2c1)CCOP(=O)(O)O [barasertib]
Outline: as §1

Sequence of UniProt Q86VX9 (Q86VX9 whole entry, looked up): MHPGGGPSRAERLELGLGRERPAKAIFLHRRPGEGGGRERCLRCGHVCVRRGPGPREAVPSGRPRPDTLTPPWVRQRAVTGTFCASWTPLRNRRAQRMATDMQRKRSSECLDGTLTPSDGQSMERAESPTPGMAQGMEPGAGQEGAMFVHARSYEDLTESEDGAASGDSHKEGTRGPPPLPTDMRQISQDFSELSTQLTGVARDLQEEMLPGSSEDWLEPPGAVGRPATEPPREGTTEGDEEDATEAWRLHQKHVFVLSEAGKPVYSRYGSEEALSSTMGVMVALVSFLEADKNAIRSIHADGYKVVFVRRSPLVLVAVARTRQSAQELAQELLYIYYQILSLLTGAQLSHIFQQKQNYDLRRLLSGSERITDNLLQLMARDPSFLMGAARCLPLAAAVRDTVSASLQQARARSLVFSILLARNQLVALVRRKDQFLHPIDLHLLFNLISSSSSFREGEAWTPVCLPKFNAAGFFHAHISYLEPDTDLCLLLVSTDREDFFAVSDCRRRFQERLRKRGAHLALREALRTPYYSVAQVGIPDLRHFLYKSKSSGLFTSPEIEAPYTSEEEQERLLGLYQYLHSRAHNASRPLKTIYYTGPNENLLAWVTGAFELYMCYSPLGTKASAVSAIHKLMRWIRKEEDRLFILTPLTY
Sequence of UniProt Q9UH92 (Q9UH92 whole entry, looked up): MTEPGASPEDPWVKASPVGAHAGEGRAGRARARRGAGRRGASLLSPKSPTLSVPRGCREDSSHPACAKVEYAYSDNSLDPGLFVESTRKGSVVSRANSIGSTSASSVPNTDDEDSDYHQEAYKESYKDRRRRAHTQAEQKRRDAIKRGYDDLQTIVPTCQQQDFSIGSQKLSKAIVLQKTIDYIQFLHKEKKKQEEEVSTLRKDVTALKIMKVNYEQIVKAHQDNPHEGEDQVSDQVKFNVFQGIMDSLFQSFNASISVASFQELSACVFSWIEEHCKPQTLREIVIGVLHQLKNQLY
Sequence of UniProt Q9HCD5 (Q9HCD5 whole entry, looked up): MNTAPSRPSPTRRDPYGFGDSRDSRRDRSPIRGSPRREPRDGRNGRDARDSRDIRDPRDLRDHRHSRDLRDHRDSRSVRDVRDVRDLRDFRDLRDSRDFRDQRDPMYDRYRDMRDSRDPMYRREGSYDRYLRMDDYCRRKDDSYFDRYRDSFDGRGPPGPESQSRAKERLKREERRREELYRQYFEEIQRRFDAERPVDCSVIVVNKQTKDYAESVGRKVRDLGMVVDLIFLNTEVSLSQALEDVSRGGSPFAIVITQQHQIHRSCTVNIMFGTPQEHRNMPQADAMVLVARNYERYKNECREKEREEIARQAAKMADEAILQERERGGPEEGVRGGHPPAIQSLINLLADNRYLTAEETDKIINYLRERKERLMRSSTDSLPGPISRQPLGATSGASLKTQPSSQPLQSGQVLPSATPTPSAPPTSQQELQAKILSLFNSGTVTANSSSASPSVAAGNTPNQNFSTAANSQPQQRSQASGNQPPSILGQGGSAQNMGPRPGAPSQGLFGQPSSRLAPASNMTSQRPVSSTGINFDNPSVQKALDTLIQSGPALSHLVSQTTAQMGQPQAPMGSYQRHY
Sequence of UniProt Q99747 (Q99747 whole entry, looked up): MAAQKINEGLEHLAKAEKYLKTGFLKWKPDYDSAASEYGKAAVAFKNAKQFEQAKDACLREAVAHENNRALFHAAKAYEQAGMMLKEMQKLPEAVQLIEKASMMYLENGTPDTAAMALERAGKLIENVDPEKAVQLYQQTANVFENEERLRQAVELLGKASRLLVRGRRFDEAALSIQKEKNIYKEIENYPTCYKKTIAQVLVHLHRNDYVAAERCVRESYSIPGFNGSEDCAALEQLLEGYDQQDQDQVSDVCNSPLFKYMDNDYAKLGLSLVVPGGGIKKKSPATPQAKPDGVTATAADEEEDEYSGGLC
Sequence of UniProt Q15738 (Q15738 whole entry, looked up): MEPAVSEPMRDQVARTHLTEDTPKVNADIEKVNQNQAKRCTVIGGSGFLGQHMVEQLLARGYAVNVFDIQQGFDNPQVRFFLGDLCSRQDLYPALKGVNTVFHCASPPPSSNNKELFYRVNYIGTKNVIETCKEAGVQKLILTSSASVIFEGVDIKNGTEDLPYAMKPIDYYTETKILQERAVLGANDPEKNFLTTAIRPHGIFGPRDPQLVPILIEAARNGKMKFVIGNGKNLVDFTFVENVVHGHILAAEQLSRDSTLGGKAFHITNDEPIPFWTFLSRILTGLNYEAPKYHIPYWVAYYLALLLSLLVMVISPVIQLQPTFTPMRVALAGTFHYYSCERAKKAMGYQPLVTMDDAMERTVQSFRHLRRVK
Sequence of UniProt Q92692 (Q92692 whole entry, looked up): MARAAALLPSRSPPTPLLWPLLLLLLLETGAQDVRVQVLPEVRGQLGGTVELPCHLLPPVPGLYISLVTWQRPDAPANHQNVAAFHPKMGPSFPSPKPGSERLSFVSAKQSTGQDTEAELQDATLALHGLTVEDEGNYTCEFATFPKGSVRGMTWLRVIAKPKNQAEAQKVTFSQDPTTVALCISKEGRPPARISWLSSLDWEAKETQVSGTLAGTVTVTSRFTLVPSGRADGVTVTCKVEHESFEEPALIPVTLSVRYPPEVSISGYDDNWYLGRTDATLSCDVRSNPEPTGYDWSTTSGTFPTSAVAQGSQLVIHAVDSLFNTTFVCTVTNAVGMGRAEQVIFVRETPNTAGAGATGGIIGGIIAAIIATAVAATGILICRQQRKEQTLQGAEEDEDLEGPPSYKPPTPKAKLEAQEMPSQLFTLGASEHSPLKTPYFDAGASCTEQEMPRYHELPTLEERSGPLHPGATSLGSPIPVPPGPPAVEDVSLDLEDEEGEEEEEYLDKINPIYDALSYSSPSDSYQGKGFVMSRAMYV
Sequence of UniProt Q9H019 (Q9H019 whole entry, looked up): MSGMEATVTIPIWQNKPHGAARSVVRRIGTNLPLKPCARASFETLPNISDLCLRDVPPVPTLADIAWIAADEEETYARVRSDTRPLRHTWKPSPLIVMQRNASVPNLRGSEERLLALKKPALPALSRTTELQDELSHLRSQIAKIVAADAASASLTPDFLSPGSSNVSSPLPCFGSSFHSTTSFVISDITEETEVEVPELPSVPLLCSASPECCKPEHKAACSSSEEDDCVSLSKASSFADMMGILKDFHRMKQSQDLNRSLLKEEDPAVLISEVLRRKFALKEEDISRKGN
Sequence of UniProt Q9H4L5 (Q9H4L5 whole entry, looked up): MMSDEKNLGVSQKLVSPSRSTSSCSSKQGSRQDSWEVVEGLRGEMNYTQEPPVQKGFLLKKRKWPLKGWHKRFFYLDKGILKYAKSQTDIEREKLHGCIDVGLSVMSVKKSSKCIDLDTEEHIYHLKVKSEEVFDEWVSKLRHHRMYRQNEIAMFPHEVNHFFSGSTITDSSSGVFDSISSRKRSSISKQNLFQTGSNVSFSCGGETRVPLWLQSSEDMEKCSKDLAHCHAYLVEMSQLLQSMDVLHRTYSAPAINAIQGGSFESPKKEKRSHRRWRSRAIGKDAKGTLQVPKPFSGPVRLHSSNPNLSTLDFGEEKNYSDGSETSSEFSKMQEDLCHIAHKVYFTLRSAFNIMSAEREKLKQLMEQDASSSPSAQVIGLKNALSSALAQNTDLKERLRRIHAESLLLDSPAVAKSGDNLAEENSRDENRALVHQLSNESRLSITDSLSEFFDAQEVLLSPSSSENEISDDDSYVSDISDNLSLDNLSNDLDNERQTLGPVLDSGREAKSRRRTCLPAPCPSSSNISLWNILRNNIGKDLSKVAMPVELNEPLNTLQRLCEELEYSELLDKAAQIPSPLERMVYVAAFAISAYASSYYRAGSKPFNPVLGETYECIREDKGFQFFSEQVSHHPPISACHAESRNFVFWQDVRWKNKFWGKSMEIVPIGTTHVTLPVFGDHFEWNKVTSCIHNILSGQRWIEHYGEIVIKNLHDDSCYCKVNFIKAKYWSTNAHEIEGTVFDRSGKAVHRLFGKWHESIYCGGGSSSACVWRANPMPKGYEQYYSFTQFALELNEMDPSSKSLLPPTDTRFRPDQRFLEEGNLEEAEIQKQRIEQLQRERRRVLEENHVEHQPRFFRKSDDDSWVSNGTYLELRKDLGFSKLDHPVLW
Sequence of UniProt O60890 (O60890 whole entry, looked up): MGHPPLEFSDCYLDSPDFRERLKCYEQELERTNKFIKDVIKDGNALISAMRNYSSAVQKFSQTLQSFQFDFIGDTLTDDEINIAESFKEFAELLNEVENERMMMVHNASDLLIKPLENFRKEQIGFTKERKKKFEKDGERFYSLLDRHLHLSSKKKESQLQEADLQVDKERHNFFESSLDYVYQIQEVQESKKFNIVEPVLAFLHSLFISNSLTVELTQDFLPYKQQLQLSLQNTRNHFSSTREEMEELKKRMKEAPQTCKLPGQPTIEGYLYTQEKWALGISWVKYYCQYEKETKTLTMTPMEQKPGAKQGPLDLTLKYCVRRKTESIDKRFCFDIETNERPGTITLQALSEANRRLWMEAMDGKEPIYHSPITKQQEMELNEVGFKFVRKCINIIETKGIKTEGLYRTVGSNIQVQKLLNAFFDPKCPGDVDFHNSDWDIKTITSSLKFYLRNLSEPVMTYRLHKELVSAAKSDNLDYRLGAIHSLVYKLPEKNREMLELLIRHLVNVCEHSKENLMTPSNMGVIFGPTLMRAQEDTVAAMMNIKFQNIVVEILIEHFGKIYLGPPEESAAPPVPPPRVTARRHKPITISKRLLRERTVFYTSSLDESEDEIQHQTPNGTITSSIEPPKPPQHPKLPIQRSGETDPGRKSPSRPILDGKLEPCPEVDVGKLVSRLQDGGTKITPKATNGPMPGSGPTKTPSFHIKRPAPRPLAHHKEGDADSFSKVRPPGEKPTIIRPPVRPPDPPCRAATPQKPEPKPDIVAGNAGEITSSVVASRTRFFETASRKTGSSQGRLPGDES
Sequence of UniProt O95182 (O95182 whole entry, looked up): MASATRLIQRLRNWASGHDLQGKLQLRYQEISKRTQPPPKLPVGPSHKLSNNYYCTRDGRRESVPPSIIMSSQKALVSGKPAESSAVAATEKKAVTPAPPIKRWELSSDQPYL
Sequence of UniProt Q69YL0 (Q69YL0 whole entry, looked up): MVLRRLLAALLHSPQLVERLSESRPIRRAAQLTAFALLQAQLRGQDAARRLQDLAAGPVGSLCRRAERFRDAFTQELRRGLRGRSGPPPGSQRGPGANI

| Target | log2 fold change [1] | log2 fold change [2] | log2 fold change [3] | log2 fold change [4] | log2 fold change [5] | log2 fold change [6] | log2 fold change [7] | log2 fold change [8] | log2 fold change [9] | log2 fold change [10] |
| --- | --- | --- | --- | --- | --- | --- | --- | --- | --- | --- |
| NDUFA9 (UniProt Q16795) | 0.023 | -0.036 | 0.019 | 0.04 | -0.095 | 0.009 | 0.039 | -0.044 | 0.041 | 0.026 |
| OGFOD1 (UniProt Q8N543) | -0.013 | -0.01 | 0.013 | 0.033 | -0.061 | -0.01 | -0.006 | 0.006 | -0.112 | 0.009 |
| OPHN1 (UniProt O60890) | -0.146 | -0.029 |  | 0.218 | -0.12 |  |  | -0.018 | 0.049 | -0.037 |
| ORC5 (UniProt O43913) | -0.193 | -0.089 | 0 | -0.038 |  | 0.058 | 0.058 | 0.058 | -0.009 | 0.025 |
| NAPG (UniProt Q99747) | 0.044 | -0.115 | 0.077 | 0.006 | 0.004 | 0.067 | 0.155 | 0.045 | 0.123 | 0.107 |
| PAAF1 (UniProt Q9BRP4) | -0.026 | -0.005 | 0.016 | 0.003 | -0.035 | -0.028 | 0.019 | -0.038 | 0.023 | 0.021 |
| NCBP2AS2 (UniProt Q69YL0) | 0.069 | 0.017 | 0.162 |  |  | -0.039 | 0.037 | -0.096 | -0.146 | 0.072 |
| NA, A0A2R8Y3M9 | -0.126 | 0.546 | 0.225 | 0.178 |  |  | -0.086 |  |  | -0.138 |
| MRPS16 (UniProt Q9Y3D3) | 0.055 | -0.052 | 0.006 | 0.132 | 0.124 | -0.014 | 0.062 | 0.032 | 0.031 | -0.084 |
| NECTIN2 isoform 2 (UniProt Q92692) | -0.037 | 0.011 |  | -0.104 | 0.17 | 0.033 |  | -0.028 | 0.054 | 0.005 |
| MYSM1 (UniProt Q5VVJ2) | 0.067 | -0.298 |  | 0.006 |  |  |  |  |  | -0.114 |
| NA isoform 3 (UniProt Q4G0T1) | -0.007 | 0.035 | 0.008 | -0.057 |  | 0.005 | -0.077 | -0.012 | -0.009 | 0.179 |
| NCOA5 (UniProt Q9HCD5) | 0.076 | 0.134 | 0.099 | -0.315 |  |  | -0.096 |  | 0.08 |  |
| MRPS5 (UniProt P82675) | 0.08 | -0.086 | -0.005 | 0.004 | 0.159 | -0.048 | 0.062 | 0.016 | 0.013 | 0.023 |
| OSBPL3 (UniProt Q9H4L5) | 0.35 | 0.04 | 0.006 | -0.062 | 0.471 | -0.267 | -0.09 |  | -0.204 |  |
| PAFAH2 (UniProt Q99487) | -0.09 | 0.006 | 0.019 | -0.038 |  | 0.093 | -0.015 |  | 0.059 | -0.044 |
| MTHFS (UniProt P49914) | 0.047 | -0.054 | -0.01 | 0.047 | -0.005 | -0.017 | 0.01 | -0.041 | -0.063 | 0.009 |
| MRPS22 (UniProt P82650) | 0.041 | -0.029 | 0.022 | -0.018 | 0.092 | -0.024 | 0.037 | 0.049 | 0.032 | -0.055 |
| MLX (UniProt Q9UH92) | 0.035 | -0.027 | 0.082 | 0 | 0.009 |  | 0.008 | 0.071 | 0.047 | 0.117 |
| NDUFA7 (UniProt O95182) | -0.013 | 0 | -0.007 | -0.021 | -0.035 | -0.045 | 0.019 | -0.079 | -0.024 | -0.011 |
| NT5DC1 (UniProt Q5TFE4) | 0.149 | -0.018 | -0.019 | 0.021 | -0.068 | -0.001 | -0.016 | -0.003 | 0.004 | -0.039 |
| NELFB isoform 2 (UniProt Q8WX92) | -0.026 | -0.062 | 0.035 | 0.05 | -0.032 | 0.06 | 0.08 | -0.007 | 0.069 | 0.046 |
| NSDHL (UniProt Q15738) | 0.073 | -0.005 | 0.029 | -0.001 | -0.111 | 0.07 | -0.027 | -0.031 | -0.013 | -0.004 |
| MTHFD1, A0A384N5Y3 | 0.036 | -0.107 | -0.055 |  | 0.013 | 0.088 | 0.058 | -0.035 |  | 0.044 |
| NFYB (UniProt P25208) | -0.012 | -0.118 | -0.023 | 0.025 |  | 0.026 | 0.025 | 0.044 | -0.012 | 0.049 |
| MTFR1L (UniProt Q9H019) | 0.082 | -0.006 | 0.008 | -0.122 | -0.027 | 0.048 | 0.116 |  | 0.031 | -0.026 |
| MYLK (UniProt Q15746) | 0.832 (active) | 0.108 | -0.013 | 0.202 |  | 0.081 | -0.01 | -0.154 | -0.132 | 0.032 |
| MRPS6 (UniProt P82932) | 0.081 | -0.052 | 0.006 | 0.128 | 0.076 | 0.1 | 0.059 | 0.062 | 0.037 | -0.017 |
| MON1A (UniProt Q86VX9) | 0.055 | 0.004 | -0.061 | 0.061 | 0.015 |  | -0.011 | 0.009 | 0.008 | 0.065 |
